According to PubChem BioAssay (NCI):
The panel holds about 83,000 compounds, 20% with a hit somewhere; the sample as a whole holds those more often.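 Single-concentration screen, 48 h exposure, 96-well plates. Endpoint: percent growth. Below 10 = active.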 Calls of active or inactive are those of the source.

Assays:
Assay in all cases: NCI-60 one-dose screen, 48 h (100 = growth as untreated, 0 = no growth, -100 = all killed)
Details in all cases: 10 µM unless noted
DU-145 prostate = test system: DU-145 prostate
K-562 leukemia = test system: K-562 leukemia
MALME-3M melanoma = test system: MALME-3M melanoma
MDA-MB-231 breast = test system: MDA-MB-231 breast
RXF 393 renal = test system: RXF 393 renal
SF-268 CNS = test system: SF-268 CNS
SF-295 CNS = test system: SF-295 CNS
SF-539 CNS = test system: SF-539 CNS
UACC-257 melanoma = test system: UACC-257 melanoma
M14 melanoma = test system: M14 melanoma
HCT-15 colon = test system: HCT-15 colon
HT29 colon = test system: HT29 colon
SNB-75 CNS = test system: SNB-75 CNS
SNB-19 CNS = test system: SNB-19 CNS
U251 CNS = test system: U251 CNS
PC-3 prostate = test system: PC-3 prostate
SK-MEL-5 melanoma = test system: SK-MEL-5 melanoma
UACC-62 melanoma = test system: UACC-62 melanoma
LOX IMVI melanoma = test system: LOX IMVI melanoma
SK-MEL-28 melanoma = test system: SK-MEL-28 melanoma

Measured: growth

Cc1csc(Nc2nc(-c3cccc(Cl)c3)nc(C(Cl)(Cl)Cl)n2)n1
active: DU-145 prostate -30.4% | MDA-MB-231 breast 9.88% | RXF 393 renal -2.8% | HT29 colon 2.7% | SNB-75 CNS 3.48%
inactive: K-562 leukemia 65.6% | MALME-3M melanoma 102% | SF-268 CNS 65.8% | SF-295 CNS 34.1% | SF-539 CNS 34% | UACC-257 melanoma 36.2% | M14 melanoma 88.3% | HCT-15 colon 53.9% | SNB-19 CNS 39.9% | U251 CNS 19.9% | PC-3 prostate 39.7% | SK-MEL-5 melanoma 88.8% | UACC-62 melanoma 74.2% | LOX IMVI melanoma 91.1% | SK-MEL-28 melanoma 39.5%

COc1ccc(-c2ccc(-c3ccc(C(=N)N)nc3)s2)cc1
inactive: MALME-3M melanoma 87.7% | RXF 393 renal 66.4% | UACC-257 melanoma 84.6% | SNB-75 CNS 116% | SK-MEL-5 melanoma 70.8% | SK-MEL-28 melanoma 93.8%
active: DU-145 prostate -91.5% | K-562 leukemia -27% | MDA-MB-231 breast -79.8% | SF-268 CNS -65.4% | SF-295 CNS -81.2% | SF-539 CNS -98.4% | M14 melanoma -56.6% | HCT-15 colon -77% | HT29 colon -43.1% | SNB-19 CNS 4.32% | U251 CNS -51.9% | PC-3 prostate -37.4% | UACC-62 melanoma -94.2% | LOX IMVI melanoma -89%

CN(C)C(=S)NN=C(c1ccccn1)c1ccccn1
inactive: MDA-MB-231 breast 40.3% | SF-268 CNS 24.6% | SF-295 CNS 21.5% | UACC-257 melanoma 35.9% | M14 melanoma 17.2% | HCT-15 colon 37.3% | HT29 colon 27.9% | SNB-19 CNS 32.7% | U251 CNS 18.1% | PC-3 prostate 37.7% | SK-MEL-28 melanoma 30.7%
active: DU-145 prostate -18.9% | K-562 leukemia 7.91% | MALME-3M melanoma -6.46% | RXF 393 renal 6.64% | SF-539 CNS -48.2% | SNB-75 CNS -22.2% | SK-MEL-5 melanoma -19.8% | UACC-62 melanoma 9.88% | LOX IMVI melanoma 8.85%

COC(=O)c1cc(-c2ccc(OC)c(OC)c2)[nH]c1N/N=C/c1c(Cl)cccc1Cl
active: RXF 393 renal -10.4% | SF-295 CNS -0.264% | SF-539 CNS -15.2% | M14 melanoma 0.331% | SNB-75 CNS 4.55%
inactive: DU-145 prostate 21.2% | K-562 leukemia 19.9% | MALME-3M melanoma 46.8% | MDA-MB-231 breast 41.1% | SF-268 CNS 43.6% | UACC-257 melanoma 49.3% | HCT-15 colon 28.4% | HT29 colon 13.7% | SNB-19 CNS 36.1% | U251 CNS 30.2% | PC-3 prostate 26.3% | SK-MEL-5 melanoma 12.7% | UACC-62 melanoma 38.2% | LOX IMVI melanoma 39.3% | SK-MEL-28 melanoma 56.4%

COC(=O)CNC(=O)c1ccc(NC(=O)c2[nH]c(C)c(Cl)c2Cl)c(O[C@H]2CCNC2)c1
inactive: DU-145 prostate 110% | K-562 leukemia 90.7% | MALME-3M melanoma 109% | MDA-MB-231 breast 105% | RXF 393 renal 111% | SF-268 CNS 102% | SF-295 CNS 105% | SF-539 CNS 98% | UACC-257 melanoma 103% | M14 melanoma 107% | HCT-15 colon 107% | HT29 colon 108% | SNB-75 CNS 94.8% | SNB-19 CNS 102% | U251 CNS 101% | PC-3 prostate 96.8% | SK-MEL-5 melanoma 101% | UACC-62 melanoma 98.7% | LOX IMVI melanoma 94.4% | SK-MEL-28 melanoma 115%

C=CC(=O)NCc1cccc(Nc2ncc(Br)c(NCCCNC(=O)C3CCC3)n2)c1
active: DU-145 prostate 9.47% | K-562 leukemia 9.33% | MALME-3M melanoma -23.2% | MDA-MB-231 breast -26% | RXF 393 renal -74.6% | SF-268 CNS -29.4% | SF-295 CNS 2.75% | SF-539 CNS -68% | UACC-257 melanoma 0.107% | M14 melanoma -31% | HCT-15 colon 0.948% | HT29 colon -18.2% | SNB-75 CNS -70.4% | SNB-19 CNS 3.56% | U251 CNS -2.33% | PC-3 prostate 7.62% | SK-MEL-5 melanoma -39.8% | UACC-62 melanoma -41.6% | LOX IMVI melanoma -41.1% | SK-MEL-28 melanoma -15.7%

Oc1cccc(-c2nc(-c3n[nH]c(=S)n3-c3ccccc3)cc3c2[nH]c2ccccc23)c1
active: RXF 393 renal -15.7% | SF-295 CNS 3.87% | SF-539 CNS -15.2% | HT29 colon 6.61% | SNB-75 CNS -11.5% | SK-MEL-5 melanoma 9.76% | LOX IMVI melanoma 8.16%
inactive: DU-145 prostate 27.7% | K-562 leukemia 11.1% | MALME-3M melanoma 44.4% | MDA-MB-231 breast 45.7% | SF-268 CNS 28.6% | UACC-257 melanoma 66.7% | M14 melanoma 24.6% | HCT-15 colon 20.3% | SNB-19 CNS 24.2% | U251 CNS 14% | PC-3 prostate 30% | UACC-62 melanoma 32% | SK-MEL-28 melanoma 31.4%

Nc1ncc(-c2ccc3ncnc(N4CCc5ccc(Cl)cc54)c3c2)cn1
active: MALME-3M melanoma -17.4% | MDA-MB-231 breast -3.01% | RXF 393 renal -29.4% | SF-295 CNS -7.57% | SF-539 CNS -68.8% | UACC-257 melanoma 8.1% | M14 melanoma 8.74% | HCT-15 colon 7.19% | HT29 colon 1.74% | SNB-75 CNS -11.6% | U251 CNS 9.31% | PC-3 prostate 8.82% | SK-MEL-5 melanoma -52.2% | UACC-62 melanoma -23.6% | LOX IMVI melanoma 1.27% | SK-MEL-28 melanoma -6.35%
inactive: DU-145 prostate 10% | K-562 leukemia 10.5% | SF-268 CNS 11.2% | SNB-19 CNS 14.1%

Cc1ccccc1NC(=O)Cn1cc(CN2CCN(c3ccnc4cc(Cl)ccc34)CC2)nn1
inactive: DU-145 prostate 105% | K-562 leukemia 70% | MALME-3M melanoma 109% | MDA-MB-231 breast 83.1% | RXF 393 renal 102% | SF-268 CNS 92.6% | SF-295 CNS 100% | SF-539 CNS 97.8% | UACC-257 melanoma 109% | M14 melanoma 101% | HCT-15 colon 98.5% | HT29 colon 105% | SNB-75 CNS 85.8% | SNB-19 CNS 93.3% | U251 CNS 100% | PC-3 prostate 81.4% | SK-MEL-5 melanoma 91.2% | UACC-62 melanoma 84.3% | LOX IMVI melanoma 97.7% | SK-MEL-28 melanoma 100%

N#Cc1c(-c2ccc(F)cc2)cc(-c2cccc(Cl)c2)[nH]c1=O
active: SF-539 CNS 9.45% | SNB-75 CNS -25.5%
inactive: DU-145 prostate 73.9% | K-562 leukemia 56.2% | MALME-3M melanoma 70.1% | MDA-MB-231 breast 60.7% | RXF 393 renal 51.7% | SF-268 CNS 41.9% | SF-295 CNS 71.4% | UACC-257 melanoma 93.8% | M14 melanoma 82.3% | HCT-15 colon 58.1% | HT29 colon 110% | SNB-19 CNS 42.7% | U251 CNS 39.5% | PC-3 prostate 72.7% | SK-MEL-5 melanoma 70.1% | UACC-62 melanoma 40.9% | LOX IMVI melanoma 63.6% | SK-MEL-28 melanoma 83.9%

c1ccc(-c2cn3nc(-c4c[nH]c5ccccc45)sc3n2)cc1
inactive: DU-145 prostate 98% | K-562 leukemia 42.4% | MALME-3M melanoma 62.6% | MDA-MB-231 breast 76.5% | RXF 393 renal 97.4% | SF-268 CNS 94.4% | SF-295 CNS 83.7% | SF-539 CNS 85.5% | UACC-257 melanoma 83.2% | M14 melanoma 71.1% | HCT-15 colon 56.2% | HT29 colon 86% | SNB-75 CNS 54.1% | SNB-19 CNS 87.6% | U251 CNS 92.4% | PC-3 prostate 76.8% | SK-MEL-5 melanoma 74.2% | UACC-62 melanoma 71% | LOX IMVI melanoma 86% | SK-MEL-28 melanoma 86.8%

O=C1c2ccccc2C(=O)c2cc(Cn3c[n+](Cc4ccc5ccccc5c4)c4ccccc43)ccc21
active: UACC-62 melanoma 4.86%
inactive: DU-145 prostate 83.1% | K-562 leukemia 17.6% | MALME-3M melanoma 48% | MDA-MB-231 breast 26.2% | RXF 393 renal 62.6% | SF-268 CNS 49.3% | SF-295 CNS 82.2% | SF-539 CNS 70.6% | UACC-257 melanoma 42.9% | M14 melanoma 38.7% | HCT-15 colon 89.8% | HT29 colon 51.5% | SNB-75 CNS 42.3% | SNB-19 CNS 45% | U251 CNS 57.1% | PC-3 prostate 27.7% | SK-MEL-5 melanoma 34.1% | LOX IMVI melanoma 52% | SK-MEL-28 melanoma 45.4%

CCOC(=O)/C(=C/c1ccc([N+](=O)[O-])cc1)C(=O)c1ccccc1
active: K-562 leukemia 4.82% | RXF 393 renal -11.1% | SF-539 CNS -24.9% | HCT-15 colon -15.2% | HT29 colon -23.7% | PC-3 prostate 5.94% | LOX IMVI melanoma -68.2% | SK-MEL-28 melanoma -29.4%
inactive: DU-145 prostate 65.3% | MALME-3M melanoma 32.4% | MDA-MB-231 breast 20.1% | SF-268 CNS 24.5% | SF-295 CNS 81.6% | UACC-257 melanoma 45.4% | M14 melanoma 32.4% | SNB-75 CNS 47% | SNB-19 CNS 51.5% | U251 CNS 26% | SK-MEL-5 melanoma 62.4% | UACC-62 melanoma 19.7%

CC1=C(C(=O)OCc2ccccc2)C(c2ccc3c(c2)OCO3)n2c(nc3ccccc32)N1 (stereo not given)
inactive: DU-145 prostate 53.5% | K-562 leukemia 13.8% | MALME-3M melanoma 39.7% | MDA-MB-231 breast 68.6% | RXF 393 renal 53.2% | SF-268 CNS 59.6% | SF-295 CNS 20.4% | UACC-257 melanoma 60.4% | M14 melanoma 28.1% | HCT-15 colon 30.4% | HT29 colon 14.4% | SNB-19 CNS 41.6% | U251 CNS 36.3% | PC-3 prostate 41.1% | SK-MEL-5 melanoma 25.5% | UACC-62 melanoma 46.2% | LOX IMVI melanoma 34.6% | SK-MEL-28 melanoma 61.8%
active: SF-539 CNS 9.94% | SNB-75 CNS -6.67%

CN(Cc1ccccc1)c1nc(Cl)c(C2CC(c3ccc(Cl)cc3)=NN2c2cc(Cl)cc(Cl)c2)s1 (stereo not given)
inactive: DU-145 prostate 109% | K-562 leukemia 87% | MALME-3M melanoma 97.3% | MDA-MB-231 breast 110% | RXF 393 renal 104% | SF-268 CNS 100% | SF-295 CNS 95.3% | SF-539 CNS 106% | UACC-257 melanoma 110% | M14 melanoma 96.1% | HCT-15 colon 98.8% | HT29 colon 92.9% | SNB-75 CNS 90.4% | SNB-19 CNS 108% | U251 CNS 109% | PC-3 prostate 92.5% | SK-MEL-5 melanoma 107% | UACC-62 melanoma 98.1% | LOX IMVI melanoma 97.8% | SK-MEL-28 melanoma 112%
